From PubChem BioAssay AID1159580 (chemical genetic matrix, 2015)
In all, about 5,500 compounds went through this assay and about 2,000 (36%) were called active. About 18% were inconclusive and are not listed. No stated cut-off is given here; in the data, active means normalized growth mostly below about 0.91 (no sharp cut-off); inconclusive means no clear call, values can overlap the other calls; inactive means mostly above about 0.92. Some of the results follow.

Test: chemical genetic growth profiling, strain panel (AID 1159580);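 further: tested at 20 µM; growth read once vehicle control cultures reached saturation at 30 °C; 1 = growth at the plate median or of vehicle wells; lower values mean less growth of the strain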
Conditions: growth OD

Measured: normalized growth

CCOC(=O)CCCCCCCCCCCCC1C=CCC1 (centres undefined)
active: S. cerevisiae deletion strains, locus YJR075W, strain HOC1, hits give low values 0.062 | S. cerevisiae deletion strains, locus YKL009W, strain mrt4, hits give low values 0.729 | S. cerevisiae deletion strains, locus YKL085W, strain MDH1 (second series), hits give low values 0.627 | S. cerevisiae deletion strains, locus YKL085W, strain MDH1, hits give low values 0.627 | S. cerevisiae deletion strains, locus YKR001C, strain vps1, hits give low values 0.0645 | S. cerevisiae deletion strains, locus YLR039C, strain RIC1, hits give low values 0.0918 | S. cerevisiae deletion strains, locus YLR058C, strain SHM2, hits give low values 0.0501 | S. cerevisiae deletion strains, locus YLR102C, strain apc9, hits give low values 0.0639 | S. cerevisiae deletion strains, locus YLR262C, strain YPT6, hits give low values 0.102 | S. cerevisiae deletion strains, locus YLR268W, strain sec22, hits give low values 0.0626 | S. cerevisiae deletion strains, locus YLR320W, strain mms22, hits give low values 0.808 | S. cerevisiae deletion strains, locus YLR330W, strain CHS5, hits give low values 0.0514 | S. cerevisiae deletion strains, locus YLR342W, strain FKS1 (second series), hits give low values 0.0786 | S. cerevisiae deletion strains, locus YLR371W, strain rom2, hits give low values 0.0661 | S. cerevisiae deletion strains, locus YLR418C, strain cdc73, hits give low values 0.0873 | S. cerevisiae deletion strains, locus YML016C, strain PPZ1, hits give low values 0.0464 | S. cerevisiae deletion strains, locus YML032C, strain rad52, hits give low values 0.0734 | S. cerevisiae deletion strains, locus YML124C, strain tub3, hits give low values 0.063 | S. cerevisiae deletion strains, locus YMR078C, strain ctf18, hits give low values 0.0817 | S. cerevisiae deletion strains, locus YMR205C, strain PFK2, hits give low values 0.864 | S. cerevisiae deletion strains, locus YMR223W, strain ubp8, hits give low values 0.0615 | S. cerevisiae deletion strains, locus YMR307W, strain GAS1, hits give low values 0.12 | S. cerevisiae deletion strains, locus YNL067W, strain RPL9B, hits give low values 0.0497 | S. cerevisiae deletion strains, locus YNL071W, strain lat1, hits give low values 0.808 | S. cerevisiae deletion strains, locus YNL128W, strain TEP1, hits give low values 0.0632 | S. cerevisiae deletion strains, locus YNL153C, strain GIM3, hits give low values 0.0549 | S. cerevisiae deletion strains, locus YNL233W, strain BNI4, hits give low values 0.0592 | S. cerevisiae deletion strains, locus YNL250W, strain rad50, hits give low values 0.848 | S. cerevisiae deletion strains, locus YNL271C, strain bni1, hits give low values 0.146 | S. cerevisiae deletion strains, locus YNL298W, strain CLA4, hits give low values 0.0648 | S. cerevisiae deletion strains, locus YNL307C, strain MCK1, hits give low values 0.0657 | S. cerevisiae deletion strains, locus YNL322C, strain KRE1, hits give low values 0.047 | S. cerevisiae deletion strains, locus YNR052C, strain pop2, hits give low values 0.0632 | S. cerevisiae deletion strains, locus YOL006C, strain TOP1, hits give low values 0.119 | S. cerevisiae deletion strains, locus YOL012C, strain htz1 0.179 | S. cerevisiae deletion strains, locus YOL147C, strain pex11, hits give low values 0.0616 | S. cerevisiae deletion strains, locus YOR061W, strain CKA2, hits give low values 0.0461 | S. cerevisiae deletion strains, locus YOR069W, strain VPS5, hits give low values 0.0484 | S. cerevisiae deletion strains, locus YOR136W, strain idh2, hits give low values 0.0725 | S. cerevisiae deletion strains, locus YOR144C, strain elg1, hits give low values 0.0688 | S. cerevisiae deletion strains, locus YOR184W, strain ser1, hits give low values 0.0609 | S. cerevisiae deletion strains, locus YOR316C, strain cot1, hits give low values 0.0601 | S. cerevisiae deletion strains, locus YPR119W, strain clb2, hits give low values 0.0692 | S. cerevisiae deletion strains, locus YPR163C, strain tif3, hits give low values 0.0692 | S. cerevisiae deletion strains, locus YPR167C, strain met16, hits give low values 0.0627 | S. cerevisiae deletion strains, strain wtn01, hits give low values 0.0688 | S. cerevisiae strains, strain wild type, hits give low values 0.0499
inactive: S. cerevisiae deletion strains, locus YJR066W, strain TOR1, hits give low values 0.902 | S. cerevisiae deletion strains, locus YKL068W, hits give low values 0.984 | S. cerevisiae deletion strains, locus YKL160W, strain elf1, hits give low values 1 | S. cerevisiae deletion strains, locus YKR026C, strain gcn3, hits give low values 0.975 | S. cerevisiae deletion strains, locus YKR091W, strain srl3, hits give low values 0.983 | S. cerevisiae deletion strains, locus YLL001W, strain dnm1, hits give low values 1 | S. cerevisiae deletion strains, locus YLL026W, hits give low values 0.961 | S. cerevisiae deletion strains, locus YLL041C, strain sdh2, hits give low values 0.992 | S. cerevisiae deletion strains, locus YLR027C, strain aat2, hits give low values 0.973 | S. cerevisiae deletion strains, locus YLR113W, strain HOG1, hits give low values 1.01 | S. cerevisiae deletion strains, locus YLR221C, strain rsa3, hits give low values 0.938 | S. cerevisiae deletion strains, locus YLR258W, strain gsy2, hits give low values 0.946 | S. cerevisiae deletion strains, locus YLR262C, strain YPT6 (second series), hits give low values 0.942 | S. cerevisiae deletion strains, locus YLR342W, strain FKS1, hits give low values 0.954 | S. cerevisiae deletion strains, locus YLR357W, strain rsc2, hits give low values 1 | S. cerevisiae deletion strains, locus YLR370C, strain arc18, hits give low values 0.994 | S. cerevisiae deletion strains, locus YLR384C, strain iki3, hits give low values 0.965 | S. cerevisiae deletion strains, locus YML120C, strain ndi1, hits give low values 0.994 | S. cerevisiae deletion strains, locus YMR058W, strain fet3, hits give low values 0.991 | S. cerevisiae deletion strains, locus YMR125W, strain sto1, hits give low values 0.951 | S. cerevisiae deletion strains, locus YMR129W, hits give low values 0.993 | S. cerevisiae deletion strains, locus YMR231W, strain pep5, hits give low values 0.971 | S. cerevisiae deletion strains, locus YNL183C, strain NPR1, hits give low values 0.893 | S. cerevisiae deletion strains, locus YNL209W, strain ssb2, hits give low values 0.982 | S. cerevisiae deletion strains, locus YNL248C, strain rpa49, hits give low values 1.01 | S. cerevisiae deletion strains, locus YNL322C, strain KRE1 (second series), hits give low values 0.998 | S. cerevisiae deletion strains, locus YNR049C, strain mso1, hits give low values 0.987 | S. cerevisiae deletion strains, locus YOR001W, strain rrp6, hits give low values 1 | S. cerevisiae deletion strains, locus YOR070C, strain gyp1, hits give low values 0.962 | S. cerevisiae deletion strains, locus YOR080W, strain dia2, hits give low values 0.99 | S. cerevisiae deletion strains, locus YOR083W, strain WHI5, hits give low values 1 | S. cerevisiae deletion strains, locus YOR106W, strain vam3, hits give low values 0.976 | S. cerevisiae deletion strains, locus YOR231W, strain MKK1, hits give low values 0.984 | S. cerevisiae deletion strains, locus YOR265W, strain rbl2, hits give low values 0.982 | S. cerevisiae deletion strains, locus YOR270C, strain vph1, hits give low values 1.01 | S. cerevisiae deletion strains, locus YOR290C, strain snf2, hits give low values 0.962 | S. cerevisiae deletion strains, locus YPL051W, strain arl3, hits give low values 0.989 | S. cerevisiae deletion strains, locus YPL078C, strain atp4, hits give low values 0.979 | S. cerevisiae deletion strains, locus YPL106C, strain sse1, hits give low values 1.12 | S. cerevisiae deletion strains, locus YPL240C, strain hsp82, hits give low values 0.988 | S. cerevisiae deletion strains, locus YPL256C, strain CLN2, hits give low values 1.03 | S. cerevisiae deletion strains, locus YPR141C, strain kar3, hits give low values 0.99
